Screening results (PubChem)
Compounds with a hit are over-represented: about 7.6% of the library has one in this group of screens.
KCNH2 3.1 block: blocks the human KCNH2 3.1 channel isoform | AID 720553 | U2OS KCNH2 3.1, thallium flux FluxOr; active compounds read low | activity change, % (tested at about 1.8 µM) | 340,000 compounds, 0.95% hits;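 active means maximum activity change below -70%; inconclusive means maximum activity change from -70% to -50%; inactive means maximum activity change above -50%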;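 further: thallium influx rate constant from kinetic fluorescence after stimulation buffer; on the % scale 0 is the no-effect control and ±100 the full control effect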
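Steps: virus added to U2OS suspension (4 h, RT, dark); medium with 10% FBS added, cells plated, 37 C overnight; FluxOr/Red40 loading buffer 45 min RT; stimulation buffer, 2 min kinetic read; rate constant normalized.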
KB-V1 MDR tox: KB-V1 MDR subline cytotoxicity; 400,000 compounds, 3.4% hits; Potency, µM (series often up to 46.1 µM), actives largely listed as cytotoxic; KB-V1 MDR cells viability, CellTiter-Glo, 72 h; further: potency means the concentration at half of the fitted maximal effect; on the % scale 0 is the no-effect control and ±100 the full control effect; nearly all actives have a fitted effect of over 60% in size
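KB-V1, DMEM (no phenol red) + 10% FBS; cpd pin-transferred, titration series; 72 h, 37 degrees C; CellTiter-Glo, luminescence. Data normalized, curve-fit.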
SW480 rereplic: inducers of DNA re-replication in SW480 colon cancer cells; SW480 DNA re-replication, Hoechst DNA content imaging, 48 h; Potency, µM (series often up to 46.1 µM), for the others: at the top dose re-replication activation, actives largely listed as activators; 340,000 compounds, 1.8% hits; further: potency means the concentration at half of the fitted maximal effect; % of control where 0% means no effect; nearly all actives have a fitted effect of over 55% in size
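Hoechst fluorescence of nuclei (405 nm excitation, 500-530 nm emission) measured by plate-scanning imager after 48 hr compound exposure at 37 C; re-replication scored as increased number of nuclei with elevated intensity.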
KB-3-1 cytotox: kills parental KB-3-1 adenocarcinoma cells; 400,000 compounds, 1.4% hits; KB-3-1 viability, CellTiter-Glo ATP luminescence, 72 h; Potency, µM (titrated, usually from 46.1 µM), most hits filed as cytotoxic; further: potency means the concentration at half of the fitted maximal effect; on the % scale 0 is the no-effect control and ±100 the full control effect; nearly all actives have a fitted effect of over 60% in size
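Parental KB-3-1 adenocarcinoma cells in phenol-red-free DMEM with 10% FBS were pin-treated with compounds at several concentrations, incubated 72 h at 37 °C, and viability read by CellTiter-Glo luminescence; concentration-effect curves were fitted after normalization.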
MCF10A rerep: DNA re-replication induction in MCF 10a cells | MCF 10A DNA re-replication, Hoechst nuclear intensity, 48 h | Potency, µM (highest dose often 46.1 µM), for the others: at the top dose activity, positive = re-replication, actives largely listed as activators | 350,000 compounds, 2.9% hits; further: potency means the concentration at half of the fitted maximal effect; % of control where 0% means no effect; nearly all actives have a fitted effect of over 50% in size
KCNH2 WT inh: blocks the wildtype human KCNH2 potassium channel; Q12809; U2OS, BacMam KCNH2, thallium flux FluxOr; active compounds read low; activity change, % at 1.84 µM; 340,000 compounds, 0.37% hits; AID 720551;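 active means maximum activity change below -70%; inconclusive means maximum activity change between -70% and -50%; inactive means maximum activity change above -50%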; further: on the % scale 0 is the no-effect control and ±100 the full control effect
Target sequence (Q12809 whole entry, looked up): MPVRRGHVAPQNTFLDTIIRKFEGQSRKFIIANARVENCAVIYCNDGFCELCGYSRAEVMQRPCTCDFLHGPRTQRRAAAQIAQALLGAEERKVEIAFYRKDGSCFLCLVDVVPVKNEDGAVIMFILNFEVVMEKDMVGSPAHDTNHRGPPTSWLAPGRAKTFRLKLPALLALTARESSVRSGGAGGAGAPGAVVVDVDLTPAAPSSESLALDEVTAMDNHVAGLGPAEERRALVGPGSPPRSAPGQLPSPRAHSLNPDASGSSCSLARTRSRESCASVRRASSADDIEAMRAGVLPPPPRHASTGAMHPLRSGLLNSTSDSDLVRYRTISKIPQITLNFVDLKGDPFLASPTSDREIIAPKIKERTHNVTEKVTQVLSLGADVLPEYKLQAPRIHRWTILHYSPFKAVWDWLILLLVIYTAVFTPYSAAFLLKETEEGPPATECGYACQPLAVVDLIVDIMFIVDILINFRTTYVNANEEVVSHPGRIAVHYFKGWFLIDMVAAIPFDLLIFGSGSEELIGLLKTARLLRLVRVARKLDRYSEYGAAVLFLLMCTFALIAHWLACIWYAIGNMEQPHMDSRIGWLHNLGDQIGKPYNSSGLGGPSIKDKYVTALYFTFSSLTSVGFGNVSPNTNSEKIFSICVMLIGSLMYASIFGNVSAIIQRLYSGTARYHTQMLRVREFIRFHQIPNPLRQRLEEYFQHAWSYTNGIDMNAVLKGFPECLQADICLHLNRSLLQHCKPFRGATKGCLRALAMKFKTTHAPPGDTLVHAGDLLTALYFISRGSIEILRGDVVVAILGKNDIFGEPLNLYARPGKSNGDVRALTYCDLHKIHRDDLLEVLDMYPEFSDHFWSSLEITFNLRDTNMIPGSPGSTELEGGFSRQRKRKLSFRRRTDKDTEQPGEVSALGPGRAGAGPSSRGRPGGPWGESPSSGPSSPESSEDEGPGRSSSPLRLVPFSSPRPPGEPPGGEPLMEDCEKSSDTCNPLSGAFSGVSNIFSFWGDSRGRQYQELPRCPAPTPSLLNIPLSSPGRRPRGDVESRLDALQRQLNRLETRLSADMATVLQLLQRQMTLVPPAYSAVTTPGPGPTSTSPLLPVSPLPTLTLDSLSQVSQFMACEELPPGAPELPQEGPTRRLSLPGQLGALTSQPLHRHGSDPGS
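U2OS cells transduced with wild-type KCNH2 virus are loaded with FluxOr dye for 45 min, and thallium flux is measured in kinetic reads before and after stimulation buffer. Rate constants are normalized to DMSO controls.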
* marks the source's active call; other numbers are inactive results; i = inactive; ? = inconclusive; · = no result shown; [ ] = remark or other dose. Unless noted, the call rests on the fitted dose curve; in most records, active means well fitted curve in the direction sought with a large enough effect; inconclusive means small, poorly fitted or top-dose-only effect, or another doubt; inactive means no such curve, though single readings can be large; an effect the other way counts as inactive or inconclusive.

SMILES	KCNH2 3.1 block	KB-V1 MDR tox	SW480 rereplic	KB-3-1 cytotox	MCF10A rerep	KCNH2 WT inh
C(=C\c1ccccc1)/CN1CCN(C(c2cc3ccccc3o2)c2nnnn2Cc2ccccc2)CC1 (configuration not stated)	·	16µM*	·	i	·	·
COc1cc2c(cc1NS(=O)(=O)N1CCCCC1)oc1ccccc12	14	i	?	i	10µM*	11
O=C(CCNC(=O)c1ccc([N+](=O)[O-])cc1)Nc1ccc(F)c(F)c1F	-4	i	139%	i	-1%	-16
Cc1ccc(NC(=O)c2ccc(-n3nncc3-c3ccccc3)cc2)cc1	·	i	·	i	·	·
CC(C)C(=O)N1CCN(c2ccc([N+](=O)[O-])cc2Cl)CC1	8	21µM*	-6%	i	-4%	-15
Cc1ccc(S(=O)(=O)N2c3ccccc3OCC2c2ccccc2)cc1 (configuration not stated)	-16	?	?	?	16µM*	-3
CC1CCC2(CC1)NC(=O)N(CC(=O)Nc1ccc(C(N)=O)cc1)C2=O (configuration not stated)	13	i	-25%	i	9%	3
COc1cccc(C(=O)Oc2ccccc2/C=C\C(=O)c2cc3ccccc3o2)c1	-1	i	?	?	0.58µM*	-12
COc1ccc(-c2nc3n(n2)C(c2ccccc2OC)C(C(=O)Nc2cccnc2)=C(C)N3)cc1 (configuration not stated)	·	i	·	i	·	·
O=C(CCCN1C(=O)/C(=C/c2cccc(Br)c2)SC1=S)Nc1cccnc1	12	i	18µM*	?	18µM*	-17
CCC(CC)CN1CCC(CN2CCNC(=O)C2=O)CC1	-26	i	-1%	i	2.1µM*	1
COc1ccc(/C=C/c2ccc(=O)n(Cc3ccccc3)n2)cc1	-9	?	-4%	i	21µM*	-9
NC(Cc1ccc(C(F)(F)F)cc1)c1csc(Nc2ccc(C(=O)c3ccccc3)cc2)n1 (configuration not stated)	·	23µM*	·	?	·	·
CCOC(=O)c1cccc(NC(=O)c2ccc3c(c2)C(=O)N(CC2CCCO2)C3=O)c1 (configuration not stated)	-8	i	-12%	i	-3%	22
COc1cc(/C=N\NC(=O)CNC(=O)C(c2ccccc2)c2ccccc2)ccc1O	0	i	-3%	i	-6%	-3
Clc1cccc(Cl)c1Cn1cnc2c(N3CCCCCC3)ncnc21	-8	8.2µM*	?	i	-4%	-17
CCCn1c(=N)n(CC(=O)c2ccc(Cl)cc2)c2ccccc21	2	?	14%	?	?	7
O=C(NCc1ccccn1)c1cc(-c2ccncc2)nc2ccccc12	-8	i	3%	i	3%	-4
COC(=O)CCCCCN1C(=O)/C(=C\c2ccncc2)SC1=S	3	i	1%	i	26µM*	0
COc1cccc(C(=O)N2c3cc(C)ccc3OCC2C(C)(C)C)c1 (configuration not stated)	5	i	-2%	i	2%	17
Cc1cc(C)c(S(=O)(=O)C(C)C)c(=O)[nH]1	4	i	-3%	i	4%	-1
C#CCOCCOCCOCCNc1nc(N2CCN(C(=O)[C@H](CCCCN)n3cc(CC(C)O)nn3)CC2)nc(N2CCN(C(=O)[C@H](CCCCN)n3cc(CC(C)O)nn3)CC2)n1 (some centres not stated)	-76*	?	0%[9.22 µM]	i	?	-2
CC(C)C(=O)Nc1c2c(nn1-c1ccc(F)cc1)CS(=O)(=O)C2	-109*	i	-3%	i	1%	-8
O=S(=O)(Cc1ccccc1)N=Nc1c(O)[nH]c2ccc(Br)cc12	-2	i	?	i	?	-2
Cc1c(Cl)c([N+](=O)[O-])nn1CC(=O)NC(C)C1CC2CCC1C2 (configuration not stated)	9	i	-2%	23µM*	26%	2
SMILES	KCNH2 3.1 block	KB-V1 MDR tox	SW480 rereplic	KB-3-1 cytotox	MCF10A rerep	KCNH2 WT inh
CCCCC(=O)NC(c1ccccc1)c1ccc2cccnc2c1O (configuration not stated)	-3	13µM*	0.52µM*	?	?	0
Cc1ccc(SC[C@H](C)CN2CC[C@H](O)CCC2=O)cc1	·	i	·	i	·	·
O=C(NCc1ccccc1)C1CCN(S(=O)(=O)N2CCOCC2)CC1	7	i	1%	i	2%	-2
O=S(=O)(/N=S1\CC=CCN1S(=O)(=O)c1ccccc1)c1ccccc1 (configuration not stated)	-3	i	?	i	18µM*	-5
O=[N+]([O-])c1ccc(NN=Cc2cccc([N+](=O)[O-])c2)cc1	-10	i	25%	i	23µM*	6
COc1cccc(CN2CCN(C(=O)c3ccco3)CC2)c1	3	i	-23%	i	0.58µM*	-2
COC(=O)C(CCCCNC(=O)c1ccc([N+](=O)[O-])cc1)NC(=O)c1ccc([N+](=O)[O-])cc1 (configuration not stated)	-93*	i	-5%	i	-29%	?
CC(C)(C)SCCNS(=O)(=O)c1ccc(C#N)cc1	21	i	-9%	i	-1%	11
O=C(c1ccccc1)c1ccc(N2CCOCC2)c(F)c1	?	21µM*	-2%	i	-6%	-5
COc1ccc(S(=O)(=O)N2CCCC2CNC(=O)C(=O)NCc2ccccc2)cc1 (configuration not stated)	-13	?	-51%	?	-30%	-17
Oc1c(Cl)cc(Cl)cc1/C=N/NC(=S)NC1CC2C=CC1C2 (configuration not stated)	-18	i	18µM*	?	7.3µM*	1
CN(C)CCOC1(Cc2ccc(F)cc2)CCC(C(C)(C)C)CC1 (configuration not stated)	·	16µM*	12%	i	11%	-9
CCOc1c(Br)cc(C(=O)N2CCCN(C)CC2)cc1OC	0	i	5%	i	-2%	8
Cc1cc(NS(=O)(=O)c2ccc(NC(=O)c3ccccc3F)cc2)nc(C)n1	·	i	·	i	·	·
CC(=O)Nc1cccc(C(=O)NCCc2ccco2)c1	3	i	16%	i	-2%	-6
Cc1cc(C)cc(NS(=O)(=O)c2ccc(NC(=S)NC(=O)c3cccs3)cc2)c1	-4	2.9µM*	?	23µM*	?	-39
Cc1ccc(Oc2nc(CN3CCOCC3)nc3sc4c(c23)CCC(C)C4)cc1 (configuration not stated)	-17	?	-3%	i	?	5
